About 83,000 compounds went through this panel and 20% of them were active in at least one assay; those are over-represented in the sample as a whole.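 Percent growth is the endpoint: 0 to 100 indicates growth inhibition (40 means 60% inhibition), 0 means no net growth, and negative values indicate cell death.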 Values without a mark were called inactive. Active and inactive are the calls of the source.
What follows are compounds tested on SNB-19 CNS (assay: NCI-60 one-dose screen, 48 h (100 = growth as untreated, 0 = no growth, -100 = all killed)). Conditions: 10 µM unless noted.
Procedure: Growth inhibition of the SNB-19 human tumor cell line is measured as a screen for anti-cancer activity. Cells are grown in 96 well plates and exposed to the test compound for 48 hours. Compounds are tested at a single concentration, which is 10^-5 M for most compounds. The reported endpoint is percent growth (GI% or GIPRCNT), where numbers from 0 - 100% represent growth inhibition, and numbers from -100% - 0 represent cell death. For example, a value of 40 represents 60% growth inhibition. A value of 0 means no net growth occurred over the course of the experiment. A value of -40 indicates 40% of cells at the beginning of the experiment died by the end of the experiment. A value of -100 means all cells are dead at the end of the experiment.
NCI-60 Human Tumor Cell Lines Screen was performed using the standard one-dose NCI protocol, which is described in more detail at https://dtp.cancer.gov/discovery_development/nci-60/default.htm.
Compounds with GIPRCNT values below 10 were considered active. Activity score was based on GIPRCNT using the following formula: […]
Score is 0 for GIPRCNT values of 100 or above, 50 for GIPRCNT values of 0, and 100 for GIPRCNT values of -100.

Compound | growth
Cc1cc(C(=O)c2ccccc2)c(C)c2c1[nH]c1ccc(Cl)cc12 | 52.3%
COc1cc(N2C(=O)c3nccnc3C2=O)cc(OC)c1OC | 106%
CCN(CC)CCCCCCNc1cc(OC)c(Cl)c2cccnc12 | 96.4%
CN(C)c1ccc(/C=C/C(=O)c2cccc(Nc3nc(Nc4ccccc4)nc(Nc4ccccc4)n3)c2)cc1 | 99.1%
C=CCn1c(C)nc2cc(Nc3nc(Cl)nc4ccccc34)ccc21 | 107%
CCN(CC)CCN1CC(O)=C(c2nc(-c3ccc(Cl)cc3)cs2)C1=N | 66.3%
O=C(NCCCNc1cc(-c2cn(-c3ccccc3)nc2-c2cccc(O)c2)ccn1)c1ccc(F)cc1 | 54.2%
N=c1sc(Cc2ccc(Cl)cc2)cn1CC(=O)c1ccc(F)cc1 | 88%
CC1CC(C(C)(C)C)C(=O)C(C(C)(C)C)C1 (stereo not given) | 106%
COc1cc(Cn2ncc3ccc(NC(=O)c4cc5ccccc5oc4=N)cc32)cc(OC)c1OC | 70.9%
CCCCCCCCCCCCCCCCCCOc1ccc(CC(=O)OCC[N+]2(C)CCCC2)cc1 | 90.8%
N#Cc1nc2c(S(=O)(=O)c3ccc(Cl)cc3)c(N)n(Nc3cccc(Cl)c3)c2nc1C#N | 64.6%
COc1ccc(NC(=O)CSc2nc(C)c(C(C)=O)n2-c2ccc(Cl)cc2)cc1 | 90.9%
COc1cc(C2NC(=O)c3ccccc3N2)ccc1OCCCCCOc1c(OC)cc(C2=NOC(c3cc(OC)c(OC)c(OC)c3)C2)cc1OC (stereo not given) | 80.2%
COc1cccc(C(=O)NCCNc2cc(-c3cn(-c4ccccc4)nc3-c3cccc(OC)c3)ccn2)c1 | 78%
O=C(Nc1ccccc1-c1nc2ccccc2c(=O)[nH]1)c1cc2ccccc2[nH]1 | 93.4%
COc1cc(C(=O)/C=C/c2c(-c3ccc(F)cc3)nc3sc(C)cn23)cc(OC)c1OC | 66.5%
COc1cccc(-c2nn(-c3ccccc3)cc2-c2ccnc(NCCNC(=O)Nc3cccc(C(F)(F)F)c3)c2)c1 | 36%
O=c1oc2ccccc2c(Cl)c1Cl | 91.7%
COc1ccc(NC(=O)CSc2nc(C)c(C(C)=O)n2-c2ccc([N+](=O)[O-])cc2)cc1 | 85.9%

Compound | growth
COc1cccc(-c2nc3sccn3c2-c2ccnc(NCCNS(=O)(=O)c3ccc(C(F)(F)F)cc3)c2)c1 | 56.5%
COc1ccc(/C=N\NC(=O)c2cc(-c3ccc(Br)cc3)n(-c3ccc(S(N)(=O)=O)cc3)n2)cc1 | 57.3%
COc1ccc2c(c1)[nH]c(=O)c1c3cccnc3cn21 | 32.7%
COC(=O)[C@]12CC[C@@H](C)[C@H](C)[C@@H]1C1=CC[C@@H]3[C@@]4(C)C(C=O)=C[C@@](C)(COC(C)=O)[C@@H]4[C@H](O)C[C@@]3(C)[C@]1(C)CC2 | 29.4%
CC(C)CCC[C@@H](C)[C@H]1CC[C@H]2[C@@H](Nc3ccc(O)cc3)CCC[C@]12C | 111%
O=c1cc(C2NNC(=S)N2)c2ccc3ccccc3c2o1 (stereo not given) | 93.2%
Cc1ccc(C(=O)CSc2nc(-c3ccc(Br)cc3)c(C#N)c(=O)[nH]2)cc1 | 96.7%
CN(C)CC1=NC2SC=C(c3ccccc3)C2C(=O)N1CC#N (stereo not given) | 108%
COC(=O)CCC1=C(C)C2=NC1=CC1=NC(=CC3=NC(=Cc4[nH]c(/c(=C(/C)O)c4C)=C2)C(C(C)=O)=C3C)C(C)=C1CCC(=O)OC | 97.3%
CN(c1ccccc1)c1ccc2c(c1)OCCC21CC1Nc1cnccc1C(=O)O (stereo not given) | 66.6%
COc1cc(/C=C/C(=O)c2c(C)nc3ccccc3c2C)ccc1OCCCN1CCN(C(=O)c2ccco2)CC1 | 99%
CN(C)CCCn1c(=O)c2ccccc2c2ccccc21 | 73.4%
O=C(Nc1cccc(Cl)c1)c1cc(N=Nc2ccc([N+](=O)[O-])cc2Cl)ccc1O | 73.2%
CN(C)CCC=C1c2ccccc2C(C)(C)c2ccccc21 | 86.1%
O=C(CCCCCCSc1nc(-c2ccccc2)cc(-c2ccc(Cl)cc2)n1)NO | 18.3%
c1ccc2cc3nc4cc5ccccc5cc4nc3cc2c1 | 97.2%
C[n+]1cccc(CC(=O)NO)c1 | 102%
NC(=O)c1ccc[n+](Cc2ccc(Cl)cc2Cl)c1 | 101%
O=C1Nc2ccc(F)cc2C12Nc1cc(Cl)ccc1S2 (stereo not given) | 92.1%
CCCCNC(=O)Oc1ccc2c(=O)c3sc4c(=O)c5ccccc5c(=O)c4c3c(=O)c2c1 | -93.6% (active)
